Source: PubChem BioAssay (NCI)
About 79,000 compounds went through this panel and 15% of them were active in at least one assay; those are over-represented in the sample as a whole. A number with no mark means an inactive call. Activity calls are given as the source filed them. Rule as the data show it: active = growth inhibition above about 70%; inactive = the rest. Residues, ends and D or L forms follow the SMILES beside them. *: point of attachment. Fmoc = O=C(OCC1c2ccccc2-c2ccccc21)*; Boc = CC(C)(C)OC(=O)*

Experiment: NCI Yeast Anticancer Drug Screen. Data for the rad50 strain (AID 155);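 also: 0% = growth of vehicle-only cultures of the same strain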
Settings: S. cerevisiae rad50 strain growth inhibition; at 33.0 µM; hits give high values
Procedure, shortened: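 Cells are treated with compound, grown, and their growth is then scored against vehicle-only cultures of the same repair-deficient yeast strain.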

Which growth inhibition does the source give for OC(Cc1cccc2ccccc12)CN1CCC(c2ccccc2)CC1 (configuration not stated) here?
Its growth inhibition is 86% (active).

Which growth inhibition does the source give for C1=CCN([B-](c2ccccc2)[C+]2CCCCC2)C=C1 here?
The growth inhibition was 70% (active).

For O=[N+]([O-])c1cc[n+]([O-])c(Cl)c1, which growth inhibition is on record?
The growth inhibition was 100% (active).

With CCCNC(=O)OCc1c(COC(=O)NCCC)c(-c2ccc(Cl)c(Cl)c2)n2c1CCC2 as the molecule, how does the growth inhibition read?
The growth inhibition was 1%.

Which growth inhibition does the source give for CC1(C)CC(=O)C(C(=O)Nc2cccs2)=C(O)C1 here?
Its growth inhibition is 70% (active).

Which growth inhibition does the source give for O=C(NO)c1coc2ccccc2c1=O here?
Its growth inhibition is 0%.

With COc1ccc(C(C)c2cc3c(cc2OCC(C)=O)OCO3)cc1 (configuration not stated) as the molecule, how does the growth inhibition read?
The growth inhibition was 9%.

Which growth inhibition does the source give for CCS(=O)(=O)Nc1ccc(Nc2c3ccccc3nc3ccccc23)c(OC)c1 here?
Its growth inhibition is 91% (active).

Which growth inhibition does the source give for O=S(=O)(c1ccccc1)N1CN2CN(C1)CN(S(=O)(=O)c1ccccc1)C2 here?
Its growth inhibition is -12%.

For CC1=NN(C(=O)c2ccccc2O)C(=O)/C1=C/c1ccco1, which growth inhibition is on record?
Its growth inhibition is 89% (active).

With O=C1C=C(Br)C(=O)c2ccccc21 as the molecule, how does the growth inhibition read?
The growth inhibition was 99% (active).

Which growth inhibition does the source give for C[N+](C)([O-])CCCNc1c2ccccc2nc2cccc([N+](=O)[O-])c12 here?
The growth inhibition was 94% (active).

Which growth inhibition does the source give for Cc1cccc2c(NCCCN(C)C)c3c([N+](=O)[O-])ccc(C)c3nc12 here?
Its growth inhibition is 94% (active).

Which growth inhibition does the source give for OC1(c2ccccc2)C2CC=CC2C1(c1ccccc1)c1ccccc1 (configuration not stated) here?
The growth inhibition was 43%.

Which growth inhibition does the source give for C[n+]1c(-c2ccc(/C=N/NC(=O)c3ccc(C(=O)N/N=C/c4ccc(-c5cn6ccccc6[n+]5C)cc4)cc3)cc2)cn2ccccc21 here?
The growth inhibition was 55%.

For CCN(CC)CCC(=O)Nc1ccc2sc3ccccc3c(=O)c2n1, which growth inhibition is on record?
Its growth inhibition is 93% (active).

Which growth inhibition does the source give for O=[N+]([O-])c1ccc2nc(=S)[nH]n2c1 here?
Its growth inhibition is 19%.

With O=C(c1ccccc1)[C@H]1Nc2ccc(Cl)cc2[C@H]2OCCC[C@@H]12 as the molecule, how does the growth inhibition read?
The growth inhibition was 33%.

For COc1cc([N+](=O)[O-])c2ncccc2c1Br, which growth inhibition is on record?
Its growth inhibition is 33%.

Which growth inhibition does the source give for O=S(=O)(c1cccc(C(F)(F)F)c1)N1c2ccccc2-n2cccc2C1c1cccnc1 (configuration not stated) here?
Its growth inhibition is 92% (active).

For CC(C)(C)OC(=O)NCCCCC(NC(=O)C(Cc1c[nH]c2ccccc12)NC(=O)OCC1c2ccccc2-c2ccccc21)C(=O)O (configuration not stated) (Fmoc-Trp-Lys(Boc)-OH; configuration not given here), which growth inhibition is on record?
Its growth inhibition is 11%.

Same assay, conditions: S. cerevisiae rad50 strain growth inhibition; at 50.0 µM (retest, dose inferred, filed as 5.0); hits give high values

With CC(C)C(=O)CC(Sc1ccc(N)cc1)c1ccccc1 (configuration not stated) as the molecule, how does the growth inhibition read?
Its growth inhibition is 77% (active).

Which growth inhibition does the source give for CC(C)OP(=O)(OC(C)C)/C(Cl)=N/Nc1ccc([N+](=O)[O-])cc1 here?
The growth inhibition was 95% (active).

With O=[N+]([O-])c1cc(Cl)ccc1S(=O)(=O)c1ccc(Cl)cc1[N+](=O)[O-] as the molecule, how does the growth inhibition read?
Its growth inhibition is 92% (active).

With CCCCCCNCCCNc1c2cc(OC)ccc2nc2cccc([N+](=O)[O-])c12 as the molecule, how does the growth inhibition read?
Its growth inhibition is 97% (active).

For N#CCC(=O)N/N=C(\c1ccccc1)C(c1ccccc1)C1(O)C(=O)Nc2c(Cl)ccc(Cl)c21 (configuration not stated), which growth inhibition is on record?
Its growth inhibition is 51%.

With CN(C)CCNCCCNc1c2ccccc2nc2cccc([N+](=O)[O-])c12 as the molecule, how does the growth inhibition read?
Its growth inhibition is 93% (active).

For CCC[CH2][Ge]([CH2]CCC)([CH2]CCC)[O]C(=O)C(O)c1ccccc1 (configuration not stated), which growth inhibition is on record?
The growth inhibition was 95% (active).

For COc1ccc(-c2cc(-c3cc(C)cc(Cl)c3O)nc3[nH]c(=S)[nH]c(=S)c23)cc1, which growth inhibition is on record?
The growth inhibition was 96% (active).

With O=[N+]([O-])c1ccc(/C=C\c2ccc3c(c2)OCO3)c([N+](=O)[O-])c1 as the molecule, how does the growth inhibition read?
Its growth inhibition is 92% (active).

With O=C1c2ccccc2N2OC3(N4CCCC4)CCCCC3C12c1ccccc1 (configuration not stated) as the molecule, how does the growth inhibition read?
The growth inhibition was -14%.

With CC(C)OC(=O)NNc1cc(Cl)ccc1Cl as the molecule, how does the growth inhibition read?
Its growth inhibition is 44%.

Which growth inhibition does the source give for Cc1oc2ccccc2c(=O)c1Cn1nnc2ccccc21 here?
Its growth inhibition is 47%.

For CC1(C)OC(=O)C(=Cc2ccc([N+](=O)[O-])s2)C(=O)O1, which growth inhibition is on record?
Its growth inhibition is 89% (active).

With CCN(CC)CCCNc1ccc([N+](=O)[O-])c2nc3ccc(OC)cc3c(NCCCN(CC)CC)c12 as the molecule, how does the growth inhibition read?
The growth inhibition was 18%.

With COc1cccc(/C=C2\S/C(=N/Nc3nc(-c4ccc([N+](=O)[O-])cc4)cs3)NC2=O)c1O as the molecule, how does the growth inhibition read?
Its growth inhibition is 84% (active).

Which growth inhibition does the source give for OC(Cc1cccc2ccccc12)CN1CCC(c2ccccc2)CC1 (configuration not stated) here?
Its growth inhibition is 68%.

For C1=CCN([B-](c2ccccc2)[C+]2CCCCC2)C=C1, which growth inhibition is on record?
The growth inhibition was 86% (active).

For O=[N+]([O-])c1cc[n+]([O-])c(Cl)c1, which growth inhibition is on record?
The growth inhibition was 99% (active).

Which growth inhibition does the source give for CCCNC(=O)OCc1c(COC(=O)NCCC)c(-c2ccc(Cl)c(Cl)c2)n2c1CCC2 here?
Its growth inhibition is 42%.

With CC1(C)CC(=O)C(C(=O)Nc2cccs2)=C(O)C1 as the molecule, how does the growth inhibition read?
The growth inhibition was 42%.

With O=C(NO)c1coc2ccccc2c1=O as the molecule, how does the growth inhibition read?
Its growth inhibition is 24%.

Which growth inhibition does the source give for COc1ccc(C(C)c2cc3c(cc2OCC(C)=O)OCO3)cc1 (configuration not stated) here?
Its growth inhibition is 14%.

With CCS(=O)(=O)Nc1ccc(Nc2c3ccccc3nc3ccccc23)c(OC)c1 as the molecule, how does the growth inhibition read?
Its growth inhibition is 99% (active).

Which growth inhibition does the source give for O=S(=O)(c1ccccc1)N1CN2CN(C1)CN(S(=O)(=O)c1ccccc1)C2 here?
The growth inhibition was 38%.

For CC1=NN(C(=O)c2ccccc2O)C(=O)/C1=C/c1ccco1, which growth inhibition is on record?
The growth inhibition was 89% (active).

With O=C1C=C(Br)C(=O)c2ccccc21 as the molecule, how does the growth inhibition read?
The growth inhibition was 99% (active).

With C[N+](C)([O-])CCCNc1c2ccccc2nc2cccc([N+](=O)[O-])c12 as the molecule, how does the growth inhibition read?
The growth inhibition was 89% (active).

For Cc1cccc2c(NCCCN(C)C)c3c([N+](=O)[O-])ccc(C)c3nc12, which growth inhibition is on record?
The growth inhibition was 78% (active).

With OC1(c2ccccc2)C2CC=CC2C1(c1ccccc1)c1ccccc1 (configuration not stated) as the molecule, how does the growth inhibition read?
The growth inhibition was 53%.

Which growth inhibition does the source give for C[n+]1c(-c2ccc(/C=N/NC(=O)c3ccc(C(=O)N/N=C/c4ccc(-c5cn6ccccc6[n+]5C)cc4)cc3)cc2)cn2ccccc21 here?
Its growth inhibition is 92% (active).

With CCN(CC)CCC(=O)Nc1ccc2sc3ccccc3c(=O)c2n1 as the molecule, how does the growth inhibition read?
The growth inhibition was 90% (active).

Which growth inhibition does the source give for O=[N+]([O-])c1ccc2nc(=S)[nH]n2c1 here?
Its growth inhibition is 94% (active).

For O=C(c1ccccc1)[C@H]1Nc2ccc(Cl)cc2[C@H]2OCCC[C@@H]12, which growth inhibition is on record?
Its growth inhibition is 4%.

For COc1cc([N+](=O)[O-])c2ncccc2c1Br, which growth inhibition is on record?
Its growth inhibition is 32%.

Which growth inhibition does the source give for O=S(=O)(c1cccc(C(F)(F)F)c1)N1c2ccccc2-n2cccc2C1c1cccnc1 (configuration not stated) here?
Its growth inhibition is 96% (active).

For CC(C)(C)OC(=O)NCCCCC(NC(=O)C(Cc1c[nH]c2ccccc12)NC(=O)OCC1c2ccccc2-c2ccccc21)C(=O)O (configuration not stated) (Fmoc-Trp-Lys(Boc)-OH; configuration not given here), which growth inhibition is on record?
The growth inhibition was 22%.
